Data as given in PubChem BioAssay AID2018 (Sanford-Burnham Center for Chemical Genomics, 2009).
Hit rate of the full screen: of about 1,200 compounds, about 600 (50%) were called active. So high a share suggests a set chosen from earlier hits. This is one part of the list. Results with a measured potency or affinity are listed apart. A number with no mark means an inactive call. Cut-off read from the data, not from the text of the source: active = inhibition above about 42%; inactive = the rest.

Molecular target: SUMO-conjugating enzyme UBC9 (Homo sapiens) (UniProt P63279)
Test: SUMOylation inhibitor hit validation, confirmation, SUMOylation inhibitor project, biochemical, AlphaScreen (AID 2018)
Conditions: AlphaScreen in vitro SUMOylation assay; at 35 µM; stronger effect = higher value

Sequence of SUMO-conjugating enzyme UBC9 (Homo sapiens) (P63279 whole entry, looked up): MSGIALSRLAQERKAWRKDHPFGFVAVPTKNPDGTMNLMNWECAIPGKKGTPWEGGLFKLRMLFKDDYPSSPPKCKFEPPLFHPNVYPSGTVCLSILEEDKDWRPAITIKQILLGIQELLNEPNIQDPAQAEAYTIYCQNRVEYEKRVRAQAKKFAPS

SMILES | inhibition
O=C(O)/C=C\c1cn(-c2ccccc2)nc1-c1cc2ccccc2o1 | 27.9%
COc1ccccc1Oc1c(C)oc2c(CN3CCN(C)CC3)c(O)ccc2c1=O | 7%
Cc1cccc(C(=O)NC2C(=O)NNC2c2ccc(Cl)cc2)c1 (stereo unspecified) | 69.8% (active)
N#CC(C(=O)NC1CC1)c1nc2ccccc2nc1N1CCCC1 (stereo unspecified) | 29%
COc1ccccc1C(=O)Nc1sc2c(c1C(=O)NCc1ccco1)CCCC2 | 35.7%
NC1=NC(c2ccc(Cl)cc2)N(c2ccc(S(N)(=O)=O)cc2)C(N)=N1 (stereo unspecified) | 25.2%
O=[N+]([O-])c1cc(C=Nc2cccc3c(O)cccc23)ccc1Cl | 33.8%
CC(=O)Nc1ccc(S(=O)(=O)Nc2cccn(Cc3ccc(C)cc3)c2=O)cc1 | 1.7%
C=CCn1c(N)c(C(=O)Nc2cccc(C)c2)c2nc3ccccc3nc21 | 8.9%
Cc1nn(-c2ccccn2)c2c1C(=O)C(Br)CC2 (stereo unspecified) | 97.2% (active)
N#Cc1ccsc1NC(=O)CN1CCN(c2ccc(O)cc2)CC1 | 5.7%
CCC(C(=O)O)n1nnc(-c2ccc(OCc3ccccc3)c(OC)c2)n1 (stereo unspecified) | 2%
CCOc1c(Br)cc(/C=C2\C(=O)N(CCC#N)N=C2C)cc1OC | 8.8%
O=C(Nc1ccc(N2CCOCC2)c2nonc12)C1CCCC1 | 24%
CCN(CC)S(=O)(=O)c1cc(C)ccc1SC | -1%
Nc1c(C(=O)Nc2ccccc2)sc2nc(-c3ccco3)ccc12 | -10.2%
Oc1oc(-c2ccccc2)nc1C=Nc1cccc2ccccc12 | -77.5%
CC(=O)c1ccc(NC(=O)Nc2cccnc2)cc1 | -7.1%
CCN(CC(=O)c1c(N)n(C)c(=O)n(C)c1=O)c1cccc2ccccc12 | -12.9%
CCN(CC)c1cc(Cl)c2nonc2c1N | 16.4%
CC(=O)c1ccc2c(c1)C1C=CCC1C(C(=O)O)N2 (stereo unspecified) | 101% (active)

SMILES | inhibition
Cc1oc(-c2ccc(F)cc2)cc1-c1nn2c(-c3ccoc3C)nnc2s1 | 22.7%
CCOC(=O)CCc1c(C)c(C#N)c2[nH]c3ccccc3n2c1=O | 73.9% (active)
N#C/C(=C/c1ccc(-c2ccccc2)o1)c1nc(-c2cccs2)cs1 | -4.5%
C(=N\C(/N=C/c1ccco1)c1ccco1)/c1ccco1 | 30%
NS(=O)(=O)c1ccc(-c2ccc(/C=C3\NC(=S)NC3=O)o2)cc1 | 70.9% (active)
CCOC(=O)c1ccc(N2C(=O)c3n[nH]c(-c4ccco4)c3C2c2ccc([N+](=O)[O-])cc2)cc1 (stereo unspecified) | 34.2%
CC(C)(C)C(=O)NC(Nc1cccc2cccnc12)C(Cl)(Cl)Cl (stereo unspecified) | 7.9%
Oc1ccc2ccccc2c1C=NCc1ccccc1 | 38.6%
COc1ccc(-c2nc3ccncc3[nH]2)cc1OC | 11.1%
c1ccc(Nc2ccccc2Nc2ccccn2)nc1 | -1.2%
O=c1c2cc(N3CCOCC3)ccc2[nH]c(=S)n1CC1CCCO1 (stereo unspecified) | -2.6%
CCOC(=O)C1CCCN(c2cc(NCCCO)c([N+](=O)[O-])c3nonc23)C1 (stereo unspecified) | -6.6%
COc1ccc(Cn2c(C)c(C)c(C#N)c2NC(=O)Nc2ccc(F)cc2)cc1 | -26.7%
Cc1ccc(C2Nc3cccc4cccc(c34)N2)s1 | 71.9% (active)
CCOC(=O)c1c(NC(=O)C2C3C=CC(CC3)C2C(=O)O)sc(C)c1CC (stereo unspecified) | 20%
CCn1c(NC(=O)c2ccccc2)nc2ccccc21 | 73% (active)
O=C(c1cccn2c(=O)c3cc(Cl)ccc3nc12)N1CCOCC1 | 5.9%
O=C(O)CCCN1C(=O)/C(=C/C=C/c2ccco2)SC1=S | 100% (active)
O=C(O)c1ccc(C(=O)Nc2cccc3ccccc23)c(C(=O)O)c1 | 12.5%
Cc1oc2c(c1C(=O)O)C(=O)c1ccccc1C2=O | 86.7% (active)
Cn1c(=O)c2cc(NCc3ccccc3)nnc2n(C)c1=O | 12.8%

SMILES | inhibition
Cn1c(NNC(=O)c2c(F)cccc2F)cc(=O)n(C)c1=O | 42.1% (active)
Cc1ccc(C)c(S(=O)(=O)C(C#N)c2nc3ccccc3nc2N2CC(C)OC(C)C2)c1 (stereo unspecified) | 4.8%
O=c1cc(-c2ccc(F)cc2)[nH][nH]1 | 24.9%
Cc1ccc(C2C(C#N)=C(N)N(c3cccnc3)C3=C2C(=O)CCC3)s1 (stereo unspecified) | 16.8%
C=CCN1C(=O)N(CC=C)c2cccc3cccc1c23 | -10.4%
C=CCN(CC=C)C(=S)Nc1ccc2nsnc2c1 | 23.6%
CCN1C(=O)N(CC)c2cccc3cccc1c23 | 10.6%
Cc1oc2c(c(C)cc3oc(=O)c(CC(=O)NCC(=O)NCC(=O)NCC(C)O)c(C)c32)c1C (stereo unspecified) | -15.6%
Oc1cccc(C=NCc2ccccc2)c1O | 51.5% (active)
O=C(O)CCCN1C(=O)/C(=C/c2cn(-c3ccccc3)nc2-c2cccs2)SC1=S | 76% (active)
Cc1ccc(C)n1-c1nccc(-c2cccs2)n1 | 21.2%
CC(C)(C)C1CCC2(CC1)Nc1cccc3cccc(c13)N2 | 52.8% (active)
CC1=NN(c2ccccc2)C(=O)/C1=C/c1cccs1 | 40.6%
C/C(=N\NC(=O)c1cc(O)ccc1O)c1cccc(NC(=O)c2ccc(Cl)cc2)c1 | 94.8% (active)
Cc1ccc(N=C2NC(=O)/C(=C\c3ccco3)S2)cc1 | 44.4% (active)
CC(=O)c1ccc(NC(=S)Nc2cccc3ccccc23)cc1 | 7.1%
COC(=O)c1ccccc1-c1ccc(C(c2c(C)[nH][nH]c2=O)c2c(C)[nH][nH]c2=O)o1 | 88.2% (active)
Cc1ccc(S(=O)(=O)NNC(=S)Nc2c(Cl)cccc2Cl)cc1 | -0.4%
Cc1nn(-c2ccccc2)c2c1C(c1ccc(F)cc1)C(C#N)=C(N)O2 (stereo unspecified) | 0%
